This passage reports growth inhibition, inhibition and outcome results from PubChem BioAssay.

SMILES strings stand for the structures. Values without a mark were called inactive. For some of these results: Entries with a potency or affinity are not part of this list. Activity calls are given as the source filed them. Unless noted, the rule behind the calls is not given here.

The nature of test [1]: antimalarial activity against Dd2 strain (AID 2302;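 active = growth inhibition above 50% at the single 2 µM test dose, taken to imply half-maximal potency below 2 µM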;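 note: 0% = DMSO untreated growth and 100% = chloroquine plus artemisinin killed control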). The following applies: P. falciparum Dd2 in RBCs, LDH growth readout, 72 h; at 2 µM; active compounds read high.
A short description of test [2]: HepG2 cytotoxicity, primary screen, cytotoxicity control for P. falciparum antimalarial project, cell-based, ATP luminescence (AID 2303;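 active = inhibition above 50%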;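 note: 0% = DMSO wells and 100% = digitonin-killed cells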). As to conditions: HepG2 viability, 24-48 h, at 10 µM, active compounds read high.
The target in test [3] is L-lactate dehydrogenase (Plasmodium falciparum (isolate CDC / Honduras)) (UniProt Q27743). As to the kind of experiment: PfLDH activity inhibition – cell lysate, 3D7 strain, counter-screen for P. falciparum growth inhibition project (AID 2304).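 Note: 0% = vehicle and 100% = reference inhibitor.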 As to conditions: P. falciparum 3D7 crude extract, LDH APAD/NBT absorbance; at 2 µM; active compounds read high. A general note: A counterscreen serves to expose hits that act by an unwanted route or on another target.
L-lactate dehydrogenase (Plasmodium falciparum (isolate CDC / Honduras)), sequence (Q27743 whole entry, looked up): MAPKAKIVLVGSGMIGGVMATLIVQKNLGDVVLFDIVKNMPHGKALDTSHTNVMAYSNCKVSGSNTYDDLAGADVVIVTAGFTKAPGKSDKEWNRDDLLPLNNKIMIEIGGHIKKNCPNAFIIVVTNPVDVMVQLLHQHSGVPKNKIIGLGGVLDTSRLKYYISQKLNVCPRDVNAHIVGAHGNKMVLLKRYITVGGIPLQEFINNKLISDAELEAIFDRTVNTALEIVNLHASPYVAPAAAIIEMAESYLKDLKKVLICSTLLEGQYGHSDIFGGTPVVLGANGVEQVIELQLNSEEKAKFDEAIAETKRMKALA

Test [4] can be described thus: inhibition of 3D7 malaria parasite growth – strain 3D7 (AID 2306).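 Note: 0% = DMSO wells and 100% = chloroquine plus artemisinin control wells.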 As to conditions: P. falciparum 3D7 erythrocytic growth, LDH absorbance, 72 h; at 2 µM; active compounds read high.
For test [5], the target named is Calcium-dependent protein kinase 1 (Plasmodium falciparum (isolate 3D7)) (UniProt P62344). The test is described as follows: PfCDPK1 kinase inhibitors, biochemical, TCAMS library (AID 1159585; cut-off not given, nearly all actives have IC50 up to about 0.98 µM;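 note: inhibitors leave more ATP so luminescence rises with inhibition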). As to conditions: recombinant PfCDPK1, Kinase-Glo ATP depletion luminescence. In general terms: Kinase-Glo reads ATP consumption through a luciferase reaction.
Calcium-dependent protein kinase 1 (Plasmodium falciparum (isolate 3D7)), sequence (P62344 whole entry, looked up): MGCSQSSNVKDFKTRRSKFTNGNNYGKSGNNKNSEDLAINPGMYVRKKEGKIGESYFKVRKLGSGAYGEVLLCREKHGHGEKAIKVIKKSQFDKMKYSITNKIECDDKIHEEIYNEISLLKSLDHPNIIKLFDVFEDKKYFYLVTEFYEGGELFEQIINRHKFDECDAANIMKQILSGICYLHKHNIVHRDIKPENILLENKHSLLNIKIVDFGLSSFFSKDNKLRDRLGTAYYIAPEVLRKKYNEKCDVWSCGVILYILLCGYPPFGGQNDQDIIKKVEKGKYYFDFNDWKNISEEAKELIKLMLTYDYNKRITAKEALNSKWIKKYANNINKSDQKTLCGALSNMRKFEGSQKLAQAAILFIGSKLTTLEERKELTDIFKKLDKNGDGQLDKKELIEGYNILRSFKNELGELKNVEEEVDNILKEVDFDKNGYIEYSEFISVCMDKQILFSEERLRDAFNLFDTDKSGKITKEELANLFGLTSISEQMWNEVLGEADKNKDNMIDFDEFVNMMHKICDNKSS
Test [6] addresses Plasmodium falciparum protein kinase 6 (PK6, PF3D7_1337100) (UniProt Q8IDW1). The test is described as follows: PfPK6 kinase inhibitors, biochemical, TCAMS library (AID 1159586). As to conditions: recombinant PfPK6, Kinase-Glo ATP depletion luminescence.
Test [7] addresses Protein kinase 7 (PK7), Plasmodium falciparum 3D7 (PF3D7_0213400) (UniProt Q7YTF7). As to the kind of experiment: inhibition of Plasmodium PK7 catalytic activity – biochemical, TCAMS antimalarial set, Kinase-Glo luminescence (AID 1159587). As to conditions: recombinant PfPK7, Kinase-Glo ATP depletion luminescence.
Test [8] deals with Calcium-dependent protein kinase 4 (Plasmodium falciparum (isolate 3D7)) (UniProt Q8IBS5). The test is described as follows: PfCDPK4 kinase inhibitors, biochemical, TCAMS library (AID 1159588; cut-off not given, nearly all actives have IC50 up to about 0.91 µM). As to conditions: recombinant PfCDPK4, Kinase-Glo ATP depletion luminescence.
Calcium-dependent protein kinase 4 (Plasmodium falciparum (isolate 3D7)), sequence (Q8IBS5 whole entry, looked up): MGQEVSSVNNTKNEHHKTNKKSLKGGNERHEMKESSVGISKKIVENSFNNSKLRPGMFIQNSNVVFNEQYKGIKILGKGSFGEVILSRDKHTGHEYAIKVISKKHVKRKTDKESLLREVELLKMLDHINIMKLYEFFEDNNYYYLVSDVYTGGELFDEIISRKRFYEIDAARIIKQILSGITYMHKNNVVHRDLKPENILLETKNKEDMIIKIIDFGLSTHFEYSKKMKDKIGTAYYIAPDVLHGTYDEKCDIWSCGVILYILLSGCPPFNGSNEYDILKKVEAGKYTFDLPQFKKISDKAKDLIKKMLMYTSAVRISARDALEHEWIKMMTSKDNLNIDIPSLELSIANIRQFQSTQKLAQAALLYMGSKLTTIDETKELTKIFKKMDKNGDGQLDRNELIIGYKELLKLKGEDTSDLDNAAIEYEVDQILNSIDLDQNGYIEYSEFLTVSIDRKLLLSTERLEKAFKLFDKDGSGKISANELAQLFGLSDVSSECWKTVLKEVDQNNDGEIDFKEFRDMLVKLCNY

Protein kinase 7 (PK7), Plasmodium falciparum 3D7 (PF3D7_0213400), sequence (Q7YTF7 1-343): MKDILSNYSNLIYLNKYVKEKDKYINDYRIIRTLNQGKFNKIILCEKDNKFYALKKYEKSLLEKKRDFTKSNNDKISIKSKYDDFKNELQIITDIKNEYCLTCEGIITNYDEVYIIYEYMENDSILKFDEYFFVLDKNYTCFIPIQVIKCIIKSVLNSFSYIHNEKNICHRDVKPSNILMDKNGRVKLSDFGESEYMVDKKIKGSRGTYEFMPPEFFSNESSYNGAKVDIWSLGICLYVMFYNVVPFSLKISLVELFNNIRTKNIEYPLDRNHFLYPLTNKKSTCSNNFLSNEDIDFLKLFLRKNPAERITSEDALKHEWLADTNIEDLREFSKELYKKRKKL
Plasmodium falciparum protein kinase 6 (PK6, PF3D7_1337100), sequence (Q8IDW1 1-305): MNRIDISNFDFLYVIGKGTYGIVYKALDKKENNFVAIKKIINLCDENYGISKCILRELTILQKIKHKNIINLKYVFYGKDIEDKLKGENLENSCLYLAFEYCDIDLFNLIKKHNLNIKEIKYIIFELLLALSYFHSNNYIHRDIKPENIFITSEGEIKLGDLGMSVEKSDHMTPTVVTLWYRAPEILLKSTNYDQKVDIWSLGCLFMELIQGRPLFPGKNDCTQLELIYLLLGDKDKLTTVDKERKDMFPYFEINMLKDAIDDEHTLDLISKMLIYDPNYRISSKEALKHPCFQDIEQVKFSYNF

On to `N/C(=N/C(=NCCCCCCN=C(/N=C(/N)Nc1ccc(Cl)cc1)N1CCOCC1)N1CCOCC1)Nc1ccc(Cl)cc1`, for which the growth inhibition in test [1] is 91% (active); in test [4], 93% (active). Further, the inhibition (commonly the drop in the measured response relative to a control, in per cent) in test [2] is -11%; in test [3] it was 2%. Moreover, the result in test [5], in test [6], in test [7] and in test [8] was inactive.
With `CC(=O)NC1=NC(C)(C)N(OCc2ccc(Cl)c(Cl)c2)C(NC(C)=O)=N1`, the results for the growth inhibition in test [1] and in test [4] were 97% (active) and 94% (active), respectively. The inhibition in test [2] is 68% (active); in test [3], -5%. The result in test [5], in test [6], in test [7] and in test [8] was inactive.
For `CO/C(=C\C=C\c1cc2cc(Cl)c(Cl)cc2[nH]1)C(=O)NCCCN1CCN(c2cccc(CCCO)c2)CC1`, the growth inhibition was 36% in test [1] and 90% (active) in test [4]. Moreover, the inhibition is 66% (active) in test [2] and 3% in test [3]. Besides, the outcome in test [5], in test [6], in test [7] and in test [8] was inactive.
As to `COc1cc(CCN(C)Cc2ccc(OC)c(OC)c2)ccc1NC(=O)c1cccc2c(=O)c3cccc(F)c3[nH]c12`, the results for the growth inhibition in test [1] and in test [4] were 26% and 102% (active), respectively. Further, the values for the inhibition in test [2] and in test [3] were 14% and 0%, respectively. Further, the result in test [5], in test [6], in test [7] and in test [8] was inactive.
As to `Cc1ncccc1C(=O)Nc1cccc(-c2cccc(-c3nc4ccc(C(F)(F)F)cc4[nH]3)c2)c1`, the growth inhibition in test [1] was 30%; in test [4], 96% (active). The inhibition in test [2] was 34%; in test [3] it was 1%. Further, the result in test [5], in test [6], in test [7] and in test [8] was inactive.
On to `COc1ccc(Oc2ccc(-c3c(C)[nH]c(C)c(Cl)c3=O)cc2)cc1`, for which the growth inhibition in test [1] and in test [4] was 97% (active) throughout. In addition, the results for the inhibition in test [2] and in test [3] were -2% and -3%, respectively. Moreover, the result in test [5], in test [6], in test [7] and in test [8] was inactive.
On to `Clc1ccc2nc(-c3cccnc3)[nH]c2c1`, for which the values for the growth inhibition in test [1] and in test [4] were 97% (active) and 92% (active), respectively. The inhibition in test [2] is -11%; in test [3] it was 2%. Further, the outcome in test [5], in test [6], in test [7] and in test [8] was inactive.
For `COc1ccc(C(=O)N2CCC(CN3CCOC(c4ccccc4)(c4ccccc4)C3)CC2)cc1`, the growth inhibition in test [1] was 96% (active); in test [4] it was 95% (active). Besides, the inhibition in test [2] is 19%; in test [3] it was 5%. Further, the result in test [5], in test [6], in test [7] and in test [8] was inactive.
For the molecule `CCOC(=O)c1ccc(NC(=O)Nc2cccc(-c3ccc(-c4nc5ccc(C(F)(F)F)cc5[nH]4)cc3)c2)cc1`, the results for the growth inhibition in test [1] and in test [4] were 99% (active) and 101% (active), respectively. In addition, the inhibition was 62% (active) in test [2] and -4% in test [3]. Also, the outcome in test [5], in test [6], in test [7] and in test [8] was inactive.
In the case of `CCn1c(Cc2ccccc2)nnc1Sc1ccc([N+](=O)[O-])c(C#N)c1`, the results for the growth inhibition in test [1] and in test [4] were 72% (active) and 93% (active), respectively. Also, the inhibition in test [2] was 8%; in test [3], -5%. For the same molecule, the result in test [5], in test [6], in test [7] and in test [8] was inactive.
As to `Cc1ccc(OC2CCN(c3ccc(C(=O)NC4CC4)cn3)CC2)cc1`, the growth inhibition in test [1] is 75% (active); in test [4], 87% (active). In addition, the inhibition in test [2] is 11%; in test [3] it was 4%. For the same molecule, the outcome in test [5], in test [6], in test [7] and in test [8] was inactive.
`Cc1cccc2[nH]c(-c3cccc(-c4ccc(NC(=O)C5CCN(C)CC5)cc4)c3)nc12`: the growth inhibition in test [1] was 100% (active); in test [4], 101% (active). The inhibition in test [2] was 16%; in test [3], 3%. In addition, the outcome in test [5], in test [6], in test [7] and in test [8] was inactive.
Take `CS(=O)(=O)c1ccc(CNCc2ccc(-c3cccc(-c4nc5ccc(C(F)(F)F)cc5[nH]4)c3)cc2)cc1`: the growth inhibition in test [1] was 100% (active); in test [4], 102% (active). The inhibition in test [2] is 54% (active); in test [3], 8%. Also, the outcome in test [5], in test [6], in test [7] and in test [8] was inactive.
Take `Cc1ccc(NC(=O)Nc2cccc(Cl)c2)cc1-c1ccc(C(=O)Nc2ccncc2)cc1`: the growth inhibition in test [1] is 49%; in test [4], 97% (active). For the same molecule, the values for the inhibition in test [2] and in test [3] were 67% (active) and -1%, respectively. Moreover, the result in test [5], in test [6], in test [7] and in test [8] was inactive.
Take `O=c1ccc2ccc(F)c3c2n1CC3CN1CCC(NCc2cccc(-c3ccccc3F)c2)CC1` (stereo not given): the growth inhibition in test [1] is 6%; in test [4] it was 100% (active). Further, the values for the inhibition in test [2] and in test [3] were 29% and -1%, respectively. The result in test [5], in test [6], in test [7] and in test [8] was inactive.
Consider `CO/C(=C\C=C\c1cc2cc(Cl)c(Cl)cc2[nH]1)C(=O)NCCCN1CCN(c2cccc(CCO)c2)CC1`, for which the figures for the growth inhibition in test [1] and in test [4] were 32% and 101% (active), respectively. Also, the inhibition in test [2] was 61% (active); in test [3], -1%. For the same molecule, the outcome in test [5], in test [6], in test [7] and in test [8] was inactive.
Turning to `O[C@H]1[C@H](OCc2ccc(-c3ccccc3)cc2)CC[C@@H]1N1CCCCC1`, the growth inhibition was 101% (active) in test [1] and 96% (active) in test [4]. Further, the inhibition in test [2] and in test [3] was 9% in each case. Moreover, the result in test [5], in test [6], in test [7] and in test [8] was inactive.
Regarding `CC(C)(C)NS(=O)(=O)c1cc(C(=O)N2CCC(CCN3CCC(O)(c4cccc(C(F)(F)F)c4)CC3)(c3cccc(F)c3)CC2)c(Cl)cc1F`, the growth inhibition in test [1] is 55% (active); in test [4], 88% (active). Moreover, the inhibition in test [2] was 15%; in test [3], -6%. For the same molecule, the outcome in test [5], in test [6], in test [7] and in test [8] was inactive.
As to `CC1(C)N=C(NC(=O)Nc2ccc([N+](=O)[O-])cc2)N=C(N)N1OCc1cccc2ccccc12`, the growth inhibition was 21% in test [1] and 97% (active) in test [4]. For the same molecule, the inhibition in test [2] is 35%; in test [3], -3%. Besides, the outcome in test [5], in test [6], in test [7] and in test [8] was inactive.
`COc1cc(C(=O)Nc2cccc(-c3nc4ccccc4[nH]3)c2)cc(OC)c1OC`: the growth inhibition is 41% in test [1] and 99% (active) in test [4]. Further, the results for the inhibition in test [2] and in test [3] were 25% and -3%, respectively. Further, the result in test [5], in test [6], in test [7] and in test [8] was inactive.
